# Reference: PubChem BioAssay AID588473 (Sanford-Burnham Center for Chemical Genomics, 2011)
# Screen size: about 350,000 compounds; about 1,600 (0.46%) were called active. This is one part of a sample in which actives are shown more often than they occur. Values without a mark were called inactive.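 Rule for the calls: active = activation of at least 50%, plus an integration ratio under a set limit after plate pattern correction; inactive = the rest.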
# System: CRF-binding protein / CRF receptor 2 complex (human)
# Assay: agonists of CRF-BP/CRF-R2 complex, primary screen, cell-based, HEK293, calcium dye fluorescence, uHTS (AID 588473);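 note: plate controls were neutral control wells without compound for no effect and CRF at EC100 for full effect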
# Conditions: calcium dye fluorescence (FLIPR), at 13.2 µM, active compounds read high, percent of saturating CRF peptide response
row,SMILES,activation
1,Cc1cc(C)c(S(=O)(=O)Nc2c(C)n(C)n(-c3ccccc3)c2=O)cc1[N+](=O)[O-],-0.78%
2,COC(=O)c1c(CCl)noc1C(=O)NC(C)C,0.17%
3,Nc1cc(C(=O)N2CCN(c3ccccc3Cl)CC2)ccc1N1CC2CC(C1)c1cccc(=O)n1C2 (configuration not stated),0.29%
4,CC(C)CC(O)C1CCN(C(=O)CCc2nnc(-c3ccc4c(c3)OCO4)o2)CC1 (configuration not stated),-0.38%
5,CCOC(=O)Cc1c(C)nc2c(C#N)c(C)nn2c1C,-2.38%
6,NS(=O)(=O)c1ccc(CNC(=S)NC(=O)c2ccco2)cc1,-6.68%
7,COc1ccc(C(=O)NNC(=O)c2cc(C)[nH]n2)cc1,-0.62%
8,COCCCNC(=S)NC(=O)c1ccc([N+](=O)[O-])cc1,-0.87%
9,CCCc1cc(=O)n2[nH]c(SCc3ccccc3)nc2n1,1.41%
10,COc1ccc(-c2[nH]ncc2CN(C)Cc2cc(C)[nH]n2)c(F)c1,-4.41%
11,COc1cccc2cc(C(N)=O)/c(=N\NC(=O)c3ccccc3)oc12,-2.1%
12,COc1ccccc1C(=O)NCCC(=O)NC(C)CCc1ccccc1 (configuration not stated),0.39%
13,O=C(Nc1ccccc1)c1ccccc1NC(=O)C(F)(F)F,55.4% (active)
14,N#Cc1cccc(CSc2ncnc(N)n2)c1,-1.54%
15,C=CCn1c(=O)c2ccccc2n2c(SCC(=O)N3CCCc4ccccc43)nnc12,75.3% (active)
16,CC(C)c1nc(CNC(=O)CC2C(=O)NCCN2Cc2ccoc2)cs1 (configuration not stated),3.31%
17,CN1C(=O)/C(=C\c2ccc(-c3ccccc3)o2)SC1=S,177% (active)
18,O=C1CCC/C=C/C[C@@H](CC(=O)N(CCO)Cc2ccccc2)C(=O)NC[C@H](c2ccccc2)O1,-0.44%
19,CC(=O)Nc1ccc(OC(=O)COc2ccc(Br)cc2)cc1,0.61%
20,O=C(Nc1ccc2c(c1)OCCO2)C1CCCC1,-0.49%
21,CCc1ccc2oc(-c3ccc(N)cc3)nc2c1,0.69%
22,COc1ccc(/C=C(\C#N)C(=O)ONC2=NCCCCC2)cc1,-0.53%
23,N#C/C(=C/c1ccc(N2CCCCC2)o1)C(=O)NCCc1c[nH]c2ccccc12,138% (active)

row,SMILES,activation
1,CCCCCCCC[n+]1cccc(C(=O)N2c3c(nc(N)[nH]c3=O)NC(C)C2C)c1 (configuration not stated),-1.35%
2,CCCCN1CCNC1=S,-0.03%
3,Cc1noc(C)c1S(=O)(=O)N(C)Cc1ccccc1,-2.84%
4,CC(C(=O)O)N1C(=O)c2cccc3cccc1c23 (configuration not stated),-0.43%
5,CCOc1ccccc1NC(=S)NC(=O)CCc1ccccc1,0.36%
6,CCCCN1C[C@H](c2ccc(Br)cc2)[C@@H](CC(=O)Nc2ccc(Br)cc2)C1=O,-0.04%
7,Cc1cc(NS(=O)(=O)c2ccc(NC(=O)c3cccc(OC(F)F)c3)cc2)nc(C)n1,73.2% (active)
8,O=C(O)c1ccc(S(=O)(=O)c2ccccc2)s1,0.6%
9,CCN(CC)c1ccc(C(=O)N/N=C(\C)c2cccc(OC)c2)cc1,0.09%
10,Cc1ccc(C(=O)N/N=C/c2sc(=O)n(Cc3cccc(C(=O)O)c3)c2Cl)cc1,1.16%
11,CCc1ccccc1N1CN(Cc2ccco2)CNC1=S,80.2% (active)
12,CC1=CC(=C(C#N)c2nc3ccccc3s2)C=C(C)N1c1ccc(F)cc1F,119% (active)
13,COc1ccc(C2=CC(c3cccc(OC)c3)n3nnnc3N2)cc1 (configuration not stated),69.7% (active)
14,Cc1ccc(-n2c(C)cc(C(=O)CN3C(=O)C(=O)N(C4CCCC4)C3=O)c2C)cc1,161% (active)
15,CC(C)C(=O)NC(=S)Nc1ccccc1F,-2.1%
16,CC(Nc1ccc([N+](=O)[O-])cc1[N+](=O)[O-])c1ccccc1 (configuration not stated),-3.71%
17,CCCC(=O)Nc1ncnc2c1ncn2[C@@H]1O[C@@H]2OP(=O)(O)OC[C@H]2[C@H]1OC(=O)CCC,-0.33%
18,O=C(Nc1ccc2ccccc2c1)/C(=C\c1ccc2c(c1)OCO2)NC(=O)c1ccco1,1.15%
19,COc1ccc(/C=C(\C#N)C(=O)OCC(=O)N(C)C2CCS(=O)(=O)C2)cc1 (configuration not stated),-0.47%
20,Cc1cccc(-c2nnc(SCC(=O)O)n2Cc2ccccc2)c1,-1.45%
21,Cc1ccc(NC(=O)CSc2nc(=O)n(CCN(C)C)c3c2CCCC3)c(C)c1,-0.4%
22,OCCCNC(c1ccccc1)c1ccc(O)cc1 (configuration not stated),-1.4%
23,Cc1cccc(NC(=O)CCN2CC(C)CC(C)C2)c1 (configuration not stated),-0.13%

row,SMILES,activation
1,CCNc1nc(Oc2ccc(C(=O)OC)cc2)nc(N2CCOCC2)n1,1.34%
2,Cc1ccc(N2C(=O)CC(Nc3cccc4ccccc34)C2=O)cc1 (configuration not stated),0.15%
3,COc1cc(/C=C2\C(=N)N3N=C(CC(=O)N4CCOCC4)SC3=NC2=O)cc(OC)c1OC,-0.4%
4,COc1cccc(N(CC(=O)NC2CCCC2)C(=O)Cn2nnc(-c3ccc(C)cc3)n2)c1,-0.55%
5,N#CC1(NC(=O)COC(=O)CCN=C2NS(=O)(=O)c3ccccc32)CCCCC1,8.71%
6,CSc1nsc(SCC(=O)Nc2cc(C(=O)O)ccc2C)n1,-1.07%
7,Cc1ccc(S(=O)(=O)Nc2nc(CN3CCOCC3)nc3sc(C)c(C)c23)cc1,3.71%
8,CCCNC(=O)c1ccc(N2CCC3(CC2)CC(c2ccc(Cl)cc2)=NO3)c([N+](=O)[O-])c1,0.95%
9,Nc1c(C(=O)c2cccs2)sc2nsc(SCCN3CCCCC3)c12,147% (active)
10,CCn1cc(CN2CCN(CC(C)(C)C)C(CCO)C2)c2ccccc21 (configuration not stated),4.34%
11,CCCCN1C(N)=NC[C@@H]1CC1CCCCC1,-0.4%
12,CCCCC(=O)NNC(=S)NC(=O)C(c1ccccc1)c1ccccc1,135% (active)
13,CN1CCC(=O)N([C@H](CO)Cc2ccccc2)CC1,0.86%
14,NC(=O)c1ccc(NC(=O)COC(=O)c2c3c(nc4ccccc24)/C(=C\c2ccc4c(c2)OCO4)CCC3)cc1,255% (active)
15,CC1(C)Cc2c(sc(NC(=O)C(=O)NCC3CCCO3)c2C(=O)O)CO1 (configuration not stated),1.19%
16,O=C(O)/C=C/c1ccc(S(=O)(=O)N2CCCCCC2)cc1,-6.06%
17,NS(=O)(=O)c1ccc(-c2ccc(/C=C3\SC(=O)NC3=O)o2)cc1,-4.11%
18,C=C(C)CSc1nc(N)c2c3c(sc2n1)CCC3,155% (active)
19,O=C(Nc1cccc(F)c1)c1coc(=O)c(Br)c1,67% (active)
20,COc1cccc(N2CC(NC(=O)c3ccc4ccccc4c3)CC2=O)c1 (configuration not stated),-0.96%
21,CCN(Cc1nc2ccccc2c(=O)[nH]1)Cc1cc(=O)oc2cc(C)c(C)cc12,-0.08%
22,COc1ccc(OCCCn2cccc2/C=C2/C(=N)N3OC(C)=CC3=NC2=O)cc1,4.44%
23,Cc1cccc(CC2(O)C(=O)Nc3ccccc32)n1 (configuration not stated),-0.62%

row,SMILES,activation
1,O=C(NNC(=S)NC(=O)c1cn(-c2ccccc2)nc1-c1ccccc1)c1ccncc1,27.4%
2,COc1cccc(/C=C2\SC(=S)N(CCCC(=O)N3CCOCC3)C2=O)c1,2.11%
3,Cc1c(NC(=O)C(=O)N/N=C/c2cccs2)c(=O)n(-c2ccccc2)n1C,4.78%
4,COC(=O)C(C)Oc1ccc2c(-c3cccc([N+](=O)[O-])c3)cc(=O)oc2c1 (configuration not stated),-3.43%
5,CC(C)CC(=O)NC(=S)NNC(=O)c1cccc([N+](=O)[O-])c1,55% (active)
6,Cc1nn(C)c(C)c1C(C)NC(=O)c1ccc(OC2CCN(Cc3ccccn3)CC2)cc1 (configuration not stated),3.71%
7,O=C1c2cccc3c([N+](=O)[O-])ccc(c23)C(=O)N1CC1CCCO1 (configuration not stated),12.3%
8,CCOCCc1c(O)nc(SCC(=O)NCc2ccco2)[nH]c1=O,0.28%
9,CCOc1cc(C=NNC(=O)CCCC(=O)NN=Cc2ccc(O)c(OCC)c2)ccc1O,-2.14%
10,Cc1cc(=O)n2nc(N3CCCC(C(=O)NCc4ccc(Cl)cc4)C3)sc2n1 (configuration not stated),-0.87%
11,CC(C(=O)N1CCN(c2ccccc2F)CC1)c1ccc([N+](=O)[O-])cc1 (configuration not stated),-0.08%
12,CCc1ccc(CN(C)C(=O)CCc2nnc(-c3ccc(-c4ccccc4)cc3)o2)nc1,-0.63%
13,Cc1cccn2c(=O)c3cc(C#N)c(=NC(=O)c4cccnc4)n(CC4CCCO4)c3nc12 (configuration not stated),56.4% (active)
14,COc1cc(OC)c(-n2c(C)cc(C=O)c2C)cc1Cl,0.85%
15,O=C1N[C@@H](c2ccccc2)COC(=O)[C@H](Cc2ccc(F)cc2)C/C=C\C[C@@H]1CC(=O)N(CCO)Cc1ccccc1,-2%
16,COCCN(C(=O)CCC(=O)Nc1nccs1)C(C(=O)NC(C)(C)C)c1ccc(Cl)cc1 (configuration not stated),0.68%
17,COc1ccccc1-c1nnc(-c2ccc(F)cc2)o1,0.06%
18,N#C/C(=C/c1ccc(N2CCOCC2)o1)C(=O)N1CCOCC1,67.4% (active)
19,O=C(O)C(c1ccccc1)N1C(=O)/C(=C\c2ccc(-c3cccc(Cl)c3)o2)SC1=S (configuration not stated),53.1% (active)
20,COc1cc(C)ccc1OCC(=O)OCC(=O)c1ccc[nH]1,2.06%
21,C/C(CC(=O)NC(C)(C)C)=N\NC(=O)c1ccco1,-2.93%
22,Cc1cccc(C)c1N1CCN(S(=O)(=O)N2CCCCC2)CC1,152% (active)
23,CN1C(=O)c2cccc3c(N)ccc(c23)C1=O,222% (active)
